# Screening data (PubChem BioAssay)
# The list is not random: actives were taken first. Their share in the collection is about 28%.
# CYP2C9 act: human CYP2C9 activators, primary screen, biochemical, luminescence. Cytochrome P450 2C9 (Homo sapiens), P11712. 96,000 tested, 1.4% active. activation factor at 5 µM. recombinant CYP2C9, luciferin-H conversion; active compounds read high; factor 1 = untreated enzyme, 0 = blocked;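 active = activation factor of 2 or more for CYP2C9 at a 5 µM dose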
# Pyk2 oligo antag: antagonists of Pyk2 self-association, primary screen, Q293 cells, FERM NanoBiT luminescence, HTS; 99,000 tested, 0.83% active; active compounds read low; z-score (the deposit names both 25 µM and 10 µM);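 active = Z-score of -3 or lower, scaled per plate to the spread of control and sample wells; inactive = z-score above -3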;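 note: negative z-score means lost luminescence so less FERM oligomerization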
# CYP2C19 act: human CYP2C19 activators, primary screen, biochemical, luminescence; 96,000 tested, under 10 active; AID 1025, 2008; Cytochrome P450 2C19 (Homo sapiens), P33261; activation factor at 5 µM; recombinant CYP2C19, luciferin-H EGE luminescence; active compounds read high; 0 = fully inhibited enzyme, 1 = untreated enzyme;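 active = activation factor of at least 2 at 5 µM in the primary screen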
# Target sequence (P33261 whole entry, looked up): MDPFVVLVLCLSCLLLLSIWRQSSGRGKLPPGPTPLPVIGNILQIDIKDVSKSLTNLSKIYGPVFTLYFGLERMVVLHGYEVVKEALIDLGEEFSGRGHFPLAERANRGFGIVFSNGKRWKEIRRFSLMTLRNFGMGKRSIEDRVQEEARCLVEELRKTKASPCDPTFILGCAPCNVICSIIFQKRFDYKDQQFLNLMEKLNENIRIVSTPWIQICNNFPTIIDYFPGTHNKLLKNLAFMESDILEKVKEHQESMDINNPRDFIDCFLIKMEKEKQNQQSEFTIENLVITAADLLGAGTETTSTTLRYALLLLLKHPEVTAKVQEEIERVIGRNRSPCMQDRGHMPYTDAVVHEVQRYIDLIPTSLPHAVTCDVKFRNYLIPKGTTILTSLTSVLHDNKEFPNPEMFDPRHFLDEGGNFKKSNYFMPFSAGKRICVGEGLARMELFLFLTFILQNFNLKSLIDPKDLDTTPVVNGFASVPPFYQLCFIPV
# CYP2C9 inhib: blockers of cytochrome P450 2C9 activity – biochemical, luminescence, ADME assay, primary screen. P11712. CYP2C9 Supersomes, luciferin-H conversion. inhibition, % at 5 µM. 96,000 tested, 20% active. AID 777, 2007;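 active = blocking of liver enzyme CYP2C9 beyond about 50% at 5 µM, limit read from the data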
# CYP2C19 inhib: blockers of cytochrome P450 2C19 activity – biochemical, luminescence, ADME assay, primary screen; P33261; CYP2C19 Supersomes, luciferin-H EGE luminescence, 30 min; inhibition, % at 5 µM; 96,000 tested, 21% active; AID 778, 2007;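 active = CYP2C19 inhibition above a set limit at 5 µM in the primary screen, cut at about 50% in these data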
# Hits are given with their value; . = inactive; / = no result given.
SMILES,CYP2C9 act,Pyk2 oligo antag,CYP2C19 act,CYP2C9 inhib,CYP2C19 inhib
O=C1CCCC2=C1C(c1cccs1)Nc1ccc3ncccc3c12 (stereo not drawn),.,.,.,94,95
CCOC(=O)Cc1csc(NS(=O)(=O)Cc2ccccc2)n1,.,.,.,77,.
O=C(CSc1nnc(CNc2ccc(F)cc2)n1CC1CCCO1)Nc1ccccc1 (stereo not drawn),/,.,/,/,/
CC1CCN(c2ccc(C(=O)O)cc2)CC1,.,.,.,.,.
COc1ccccc1N1C(=O)c2cccc3c(C(=O)O)ccc(c23)C1=O,.,.,.,.,.
CN(C)C=NC(=O)c1ccc([N+](=O)[O-])c(CS(=O)(=O)c2ccc(Cl)cc2)c1,.,.,.,56,75
CN1CCOc2cc(S(=O)(=O)Nc3ccc(F)cc3)ccc21,.,.,.,59.7,87.0
O=C(/C=C/c1cccnc1)c1ccc(NC(=O)c2cccc(Br)c2)cc1,.,.,.,70,.
CN1C(=O)c2cccc3c(S(=O)(=O)Nc4ccccn4)ccc1c23,/,.,/,/,/
O=C(NCC1CCCO1)c1ccc2c(c1)C(=O)N(C1CCCCC1)C2=O (stereo not drawn),.,.,.,61,.
Cc1nnsc1NC(=O)OCCCl,.,.,.,.,.
CN(Cc1cnn(C)c1)C(=O)c1sc2cccc(Cl)c2c1Cl,.,.,.,.,.
O=C(CCCSc1nc2sc3c(c2c(=O)[nH]1)CCC3)NCCO,.,.,.,.,.
CCOC(=O)c1c(CC(C)C)csc1NC(=O)CCl,.,.,.,62,.
CCOC(=O)c1cccc(NC(=O)c2cc3sccc3n2C)c1,.,.,.,92,96
CCOC(=O)Cn1c(=O)oc2cc(S(=O)(=O)N3CCCc4ccccc43)ccc21,.,/,.,77.3,77.2
CCCCn1nnnc1SCC(=O)NCc1ccco1,.,.,.,.,.
Cn1c(Br)nc2c1c(=O)n(CC(O)COc1ccccc1)c(=O)n2C (stereo not drawn),.,.,.,.,86.2
Cc1ccc(-n2ncc3c2ncn2c(-c4ccncc4)nnc32)cc1,.,/,.,.,.
CC(C)[C@H](NC(=O)Nc1ccccc1F)C(=O)O,.,.,.,.,.
CCC1(C)Cc2c(sc3nc4n(c(=O)c23)CCS4)CO1 (stereo not drawn),.,.,.,51,64
COc1ccc(C(=O)/C=C2\NCC3c4ccccc4CCN3C2=O)cc1 (stereo not drawn),.,.,.,.,.
CCSc1ccc2nnc(-c3cccc(F)c3)n2n1,.,.,.,.,.
COc1ccc2c(c1)c1nc(SCC(C)C)n(CCO)c(=O)c1n2C,.,/,.,.,.
COc1ccc(C2=[N+]([O-])C(C)(C)N(O)C2C)cc1 (stereo not drawn),/,.,/,/,/
SMILES,CYP2C9 act,Pyk2 oligo antag,CYP2C19 act,CYP2C9 inhib,CYP2C19 inhib
O=C(COc1ccc2ccccc2c1)Nc1ccc(Cc2ccncc2)cc1,.,.,.,95,90
COc1ccccc1N1CCN(c2ncnc3nc[nH]c23)CC1,.,/,.,.,.
C[N+]1(CCOc2ccc([N+](=O)[O-])cc2)CCOCC1,.,.,.,.,.
CCOc1ccc(NS(=O)(=O)c2cc(OC)ccc2OC)cc1,.,.,.,79,.
S=c1[nH]nc(Cc2sc(-c3ccccc3)nc2-c2ccccc2)o1,.,.,.,64,.
CC1(C)NC(=O)N(CC(O)CN2C(=O)CCC2=O)C1=O (stereo not drawn),.,.,.,.,.
CC(Sc1nnc(-c2ccc(Cl)cc2Cl)n1Cc1ccccc1)C(=O)Nc1nccs1 (stereo not drawn),.,.,.,53.5,.
CCN1C(=O)N(C)C(N(O)C(=O)NC)C1(C)C (stereo not drawn),.,.,.,.,.
c1ccc(-c2nn3nnnc3c3ccccc23)cc1,.,.,.,.,52
COc1ccc(OC)c(S(=O)(=O)Nc2ccc(O)c(Sc3ncn[nH]3)c2)c1,.,.,.,.,80
Cc1cc(NC(=O)NC2CCCN2S(=O)(=O)c2ccc(Cl)cc2)no1 (stereo not drawn),.,.,.,60,80
Cc1cc(C(=O)CSc2n[nH]c(-c3ccccc3F)n2)c(C)n1Cc1cccs1,.,.,.,92,63
Cc1cc(C)c(S(=O)(=O)N(C)CC(=O)NC2CCCC2)c(C)c1,2.2,.,.,.,80.3
COc1ccc(N=C2SC(CC(=O)Nc3ccc(OC)cc3OC)C(=O)N2C)cc1 (stereo not drawn),.,.,.,52.0,.
COc1ccc2nc(NC(=O)CSc3nnc(N)s3)sc2c1,/,.,/,/,/
CCSc1nc2sc3c(c2c(=O)[nH]1)CC(C)(CC)OC3 (stereo not drawn),.,.,.,.,.
CC(C)C1Cc2c(C#N)c(N)sc(=S)c2CO1 (stereo not drawn),.,.,.,84,51
O=S(=O)(NCCn1ccc2ccccc21)c1ccccc1,.,/,.,70.4,99.7
CC(C)OC(=O)c1cccc(C(=O)OCc2ccco2)n1,.,.,.,.,.
COc1cccc(OC)c1Oc1ccc(C(F)(F)F)cn1,.,.,.,.,66
Cc1cc(C)cc(-n2ccnc2SCC(=O)Nc2ccc3c(c2)OCCO3)c1,.,.,.,.,.
O=S(=O)(Cc1ccccc1)N1CCCC1,.,.,.,.,.
Cn1c(=O)c2c(nc(N3CCN(c4ccccc4)CC3)n2CCCc2ccccc2)n(C)c1=O,.,.,.,.,.
CCCCn1c(-c2ccccc2)nc2c(=O)n(C)c(=O)[nH]c21,.,.,.,66.7,.
COc1ccc(C2CC(=O)N3CN(c4ccc(C)c(Cl)c4)CSC3=C2C#N)cc1OC (stereo not drawn),.,/,.,95.8,.
COc1ccc(CC(=O)OCC(=O)Nc2ncc(Cl)cc2Cl)cc1,.,.,.,52.8,63.7
O=C(O)CCCC(=O)Nc1nc(-c2ccccc2)cs1,.,.,.,.,.
Cc1ccc(N(CC(=O)NC2CCCC2)C(=O)c2c(C)noc2C)cc1C,.,.,.,.,.
